Shown are actives, neighbours in structure and some others; about 11% of the full set was active somewhere.
HEK293 tox: Cytotoxic Profiling in HEK 293 Cell Line of Diverse Libraries Using Quantitative High-Throughput Screening; HEK 293 viability, ATP luminescence (CellTiter-Glo), 48-72 h; Potency, µM (doses to about 115 µM), without a hit: at the highest dose activity change, negative = cytotoxicity, usual class: inhibitors; 94,000 compounds, 6.6% hits; AID 1345083, 2018; note: nearly all actives have a fitted effect of over 60% in size
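HEK 293 cells at 250 cells/well were exposed to compounds by pintool transfer for 48 or 72 hr at 37 degree Celsius, 5% CO2. Viability was read as ATP-coupled luminescence with CellTiter-Glo after 10 min at room temperature.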
NPR1 antag: Natriuretic polypeptide receptor (hNpr1) antagonism - Primary qHTS; Atrial natriuretic peptide receptor 1 (Homo sapiens), P16066; HEK293 hNpr1 GloSensor cGMP, ANP-stimulated luminescence; Potency, µM (doses to about 46.3 µM), without a hit: at the highest dose activity change, negative = inhibition, usual class: inhibitors; 76,000 compounds, 1.6% hits; AID 1347048, 2019; calls by dose curve; note: nearly all actives have a fitted effect of over 60% in size
Target sequence (P16066 whole entry, looked up): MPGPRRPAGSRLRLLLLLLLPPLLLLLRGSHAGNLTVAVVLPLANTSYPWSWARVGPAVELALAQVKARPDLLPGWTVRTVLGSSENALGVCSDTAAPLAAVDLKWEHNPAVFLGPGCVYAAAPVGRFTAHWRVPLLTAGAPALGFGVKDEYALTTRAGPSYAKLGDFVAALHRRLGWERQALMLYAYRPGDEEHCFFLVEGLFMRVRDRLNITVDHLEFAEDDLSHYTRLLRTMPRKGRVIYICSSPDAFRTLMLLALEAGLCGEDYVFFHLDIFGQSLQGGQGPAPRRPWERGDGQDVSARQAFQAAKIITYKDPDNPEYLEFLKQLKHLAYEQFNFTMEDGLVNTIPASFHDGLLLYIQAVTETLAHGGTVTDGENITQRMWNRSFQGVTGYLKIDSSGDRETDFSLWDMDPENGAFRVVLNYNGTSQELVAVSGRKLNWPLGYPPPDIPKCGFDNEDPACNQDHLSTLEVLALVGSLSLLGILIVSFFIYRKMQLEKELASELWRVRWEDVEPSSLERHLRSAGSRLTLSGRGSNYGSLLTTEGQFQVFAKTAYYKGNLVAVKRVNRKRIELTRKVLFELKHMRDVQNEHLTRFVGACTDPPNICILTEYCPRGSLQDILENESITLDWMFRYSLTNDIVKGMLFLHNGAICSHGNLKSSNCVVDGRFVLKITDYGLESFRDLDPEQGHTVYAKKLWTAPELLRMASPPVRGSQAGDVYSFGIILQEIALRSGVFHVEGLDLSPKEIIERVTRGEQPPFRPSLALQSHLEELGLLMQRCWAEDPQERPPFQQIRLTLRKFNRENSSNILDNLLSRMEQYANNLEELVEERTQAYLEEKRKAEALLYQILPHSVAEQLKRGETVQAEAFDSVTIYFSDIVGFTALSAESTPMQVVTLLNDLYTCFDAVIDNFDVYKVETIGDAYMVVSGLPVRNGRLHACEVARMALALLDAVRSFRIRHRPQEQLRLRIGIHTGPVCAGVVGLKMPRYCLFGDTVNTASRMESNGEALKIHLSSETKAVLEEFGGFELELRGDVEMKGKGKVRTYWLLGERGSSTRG
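Compound pre-incubated 30 min at room temperature on GloSensor-loaded HEK293 cells stably carrying hNpr1 and the pGS-40F cGMP biosensor. Stimulation uses hNppA at 0.1 nM final; luminescence is taken at baseline and 20 min post-agonist.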
FLuc inh: Firefly luciferase inhibition profiling of diverse chemical library using quantitative high-throughput screening; AID 1347043, 2019; Luciferin 4-monooxygenase (Photinus pyralis), P08659; 76,000 compounds, 2.5% hits; Potency, µM (titrated, usually from 115 µM), hits mostly inhibitors; purified P. pyralis luciferase, luminescence, biochemical; note: nearly all actives have a fitted effect of over 65% in size
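Purified P. pyralis luciferase (10nM final) in 50mM Tris acetate pH 7.5, 10mM Mg acetate, 0.01% Tween-20, 0.05% BSA with 10uM D-luciferin and 10uM ATP. Compounds titrated qHTS. Luminescence imaged on CCD.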
3T3 cytotox: Cytotoxic Profiling in NIH 3T3 Cell Line of Diverse Libraries Using Quantitative High-Throughput Screening; 94,000 compounds, 4.3% hits; NIH 3T3 viability, CellTiter-Glo ATP luminescence, 48-72 h; Potency, µM (titrated, usually from 96.7 µM), for inactives: at the top dose activity change, negative = cytotoxicity, actives largely listed as inhibitors; note: nearly all actives have a fitted effect of over 55% in size
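Cells were seeded at 400 per well, treated with pin-transferred compound, and kept 48 or 72 hr at 37 °C before CellTiter-Glo addition and luminescence imaging of cellular ATP.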
The depositor's hits bear a star; i = inactive; ? = inconclusive; . = no result given; [ ] = another dose, or the depositor's remark. Unless noted, calls come from the whole dose curve; as a rule, active = well fitted curve in the direction sought with a large enough effect; inconclusive = small, poorly fitted or top-dose-only effect, or another doubt; inactive = no such curve, though single readings can be large; an effect the other way counts as inactive or inconclusive. % is set by controls: 0 for no effect and ±100 for the full control effect; potency is the fitted concentration of half-maximal effect.

SMILES	HEK293 tox	NPR1 antag	FLuc inh	3T3 cytotox
COCCOc1cc(C)c2c(c1C)C[C@H](C(C)C(=O)NCc1cccs1)CC2 (some centres undefined)	50µM*	-13%[70.6 µM]	i	?
O=C(CN1C(=O)C2(CCCCC2)C1c1ccccc1)NCCN1CCCC1 (centres undefined)	-29%	.	.	-11%
c1ccc(-c2nc3c(c(NCC4OCCc5ccccc54)n2)CCNCC3)nc1 (centres undefined)	?	4%	i	79µM*
COc1ccc(Cn2c(=O)c(C(=O)NC(C)C)nc3cccnc32)cc1	-12%	.	.	-27%
O=C(N1CCOCC1)N1CCN(c2ccc3nnc(C4CC4)n3n2)CC1	-3%	.	.	-29%
O=C(c1ccccc1)N1CCCC(c2nc(C3CCOCC3)no2)C1 (centres undefined)	4%	-9%	i	-3%
COc1cc(NC(=O)Cn2ccn3nc(-c4ccccc4)c(CO)c3c2=O)cc(OC)c1OC	32µM*	-1%	i	?
Cc1nc2c(c(-c3ccc(Cl)cc3)n1)CCN([S+](C)(=O)[O-])CC2	-1%	2%	i	-28%
Cc1ccc(Nc2ccnc(N3CCCC(C(=O)NCC(F)(F)F)C3)n2)cc1 (centres undefined)	?	.	.	35µM*
O=C(NC1CC1)c1ccc2nnc(-c3cc[nH]c3)n2c1	i	.	.	-12%[138 µM]
O=C(c1ccccc1)N1CCC(n2cc(-c3nc(-c4ccccc4)no3)nn2)CC1	?	0%	i	40µM*
CC(C)N1C[C@@H]2C[C@H]1C(=O)N(CC1CC1)c1ccccc1O2	-22%[172 µM]	-6%[70.6 µM]	i	-10%[138 µM]
Cc1cccc(C(=O)NC2CCN(c3cc(-c4ccc(Cl)cc4)[nH]n3)CC2)c1	?	-2%	i	?
Cc1cccc(-c2nc3ccc(C(=O)NC4CC4)cc3o2)n1	45µM*	.	.	?
Cc1ccc(C(=O)N2CCC3(CC2)CC(=O)c2ccc(Cl)cc2O3)cc1	?	?	i	35µM*
CCCN(C)C(=O)c1cn2cc(-c3cccc(Cl)c3)n(CC=C(C)C)c(=O)c2n1	28µM*	4%	i	40µM*
COCC(=O)NCCNC(=O)c1cccc(-c2cc(F)ccc2OC)c1	1%	.	.	-20%
Cc1noc(C)c1CN1C[C@@H]2[C@H](C1)N(CCOc1ccccc1)C(=O)C(C)(C)[S+]2(=O)[O-]	-23%	-1%	i	16µM*
COc1ccccc1C(=O)NC[C@H]1Cn2c(-c3ccc(Cl)cc3)cnc2CO1	13µM*	?	i	10µM*
COc1ccc(CC(=O)NC2CCCc3c2[nH]c2c(Cl)cccc32)cc1 (centres undefined)	?	-20%	i	25µM*
COCCn1c(C)cnc1CCNC(=O)NCCc1ccccc1	-13%	-17%	i	-7%
Fc1ccccc1CN1CCNc2cnc(Oc3ccccc3)cc2C1	79µM*	-4%[70.6 µM]	i	?
CC(C)CN1CCN(C(=O)c2ccc3c(c2)C(O)CCCCCN3C)CC1 (centres undefined)	?	0%	i	-34%
CCNC(=O)N1CCC(Cc2ccc(C(=O)Nc3cccc(F)c3)cc2)CC1	40µM*	11µM*	25µM*	?
O=c1cc(-c2cccnc2)oc2c(NCCc3ccccn3)nccc12	?	1%[70.6 µM]	?	35µM*
SMILES	HEK293 tox	NPR1 antag	FLuc inh	3T3 cytotox
Cc1ccc(C)c(-c2cc3c(=O)n(CCNC(=O)c4ccccc4Cl)ccn3n2)c1	45µM*	-18%	i	35µM*
COc1ccc(-c2noc(-c3ccc(N4C[C@H]5CC[C@H]4C5)nc3)n2)cc1	?	?	25µM*	-22%
Cc1ccc(N2CCN(C(=O)c3noc(-c4ccc5c(c4)OCO5)n3)CC2)c(C)c1	?	-21%	i	?
CCCn1ncnc1C(C)Nc1cc(C(C)C)nc2cc(C)nn12 (centres undefined)	?	4%	i	35µM*
COCCCNC(=O)c1cc2c(=O)[nH]c(-c3ccccc3)cn2n1	?	-1%	i	-25%
Cc1cc(=O)n(CC(=O)Nc2ccc3c(c2)OCO3)c(-c2ccc(Cl)cc2)n1	?	-24%	i	?
CC(C(N)=O)N1CCC(n2nccc2NC(=O)c2ccc3c(c2)OCO3)CC1 (centres undefined)	1%	4%	i	i
CCCCCNC(=O)C1CCCN(Cc2cccc(-c3ccsc3)c2)C1 (centres undefined)	32µM*	.	.	35µM*
Cc1ccc(CN2C(=O)[C@@H]3C[C@@H](O)CN3C3(CN(C4CCC4)C3)C2=O)o1	2%[172 µM]	9%[70.6 µM]	i	-2%[174 µM]
COc1ccc(OC)c(NC(=O)Cn2cccc2-c2nc(-c3ccc4c(c3)OCO4)no2)c1	35µM*	-13%	i	?
Cc1cc(=O)n(CC(=O)Nc2ccc(Br)cc2)c(N2CCOCC2)n1	-31%	-12%	i	?
C#CCNC(=O)c1nc(-c2ccsc2)c2cnccn12	100µM*	0%[70.6 µM]	i	-21%[138 µM]
Cc1nnc(-c2cc(C(=O)NC3CCOCC3)ccn2)n1CCc1ccccc1	i	4%[70.6 µM]	i	89µM*
Cn1cc(CN2C[C@@H]3C[C@H](C2)c2ccc(NS(=O)(=O)c4cccc(F)c4)c(=O)n2C3)c2ccccc21	32µM*	-23%	i	13µM*
O=c1n(-c2ccc(F)cc2F)nc2n1CCN(Cc1ccccc1)C2	3.2µM*	26%	?	6.3µM*
COc1ccccc1-c1ccc(C(=O)N2CCC(NC(=O)Nc3ccccc3)CC2)cc1	40µM*	.	.	?
COc1ccc(-n2ccnc2CN(C)Cc2cc(C(C)C)on2)cc1	?	-1%	i	?
O=C(c1ccc(Cl)s1)N1CCC(N(C(=O)C2CC2)C2CCOCC2)CC1	1%	-1%	i	i
CNC(=O)C1(C)CN(Cc2ccccc2)Cc2ccc(NCC(C)C)nc21 (centres undefined)	?	?	i	?
O=C(NCc1cccc(C(F)(F)F)c1)c1nc2cccnc2n(CCc2ccccc2)c1=O	-14%	.	.	-24%
COc1ccccc1Nc1ccnc(N2CCCC(C(=O)NCc3ccc(Cl)cc3)C2)n1 (centres undefined)	11µM*	.	.	?
CCC(O)c1cc2n(n1)CCN(c1nc(-c3ccccc3)nc3c1CCC3)C2 (centres undefined)	?	5%	i	?
CC1=C[C@@H](CNCc2ccccn2)[C@H](C(C)C)C[C@H]1Cc1nnc(-c2ccccc2)o1	79µM*	?	i	?
COc1cccc(N2C(=O)NC(=NC3CCCCC3)C23CCN(CCC(C)C)CC3)c1	-3%	.	.	i
COc1ccc2nc3n(c2c1)[C@@H](CNS(=O)(=O)c1ccccc1)COC3	?	-15%[70.6 µM]	i	?
CC1(c2ccccc2)N(Cc2ncccn2)C(=O)OC12CCN(Cc1ccc(F)cc1)CC2 (centres undefined)	?	-4%	i	-14%
c1ccc(-c2noc(CC3CCOC4(CCN(Cc5cccnc5)CC4)C3)n2)cc1 (centres undefined)	25µM*	?	i	?
COCCOc1ccc2c(n1)CCN(C(=O)CC1CCCC1)C2	?	-7%	i	-19%
